The source made the active and inactive calls. How the source made its calls: active means hit-call score of the fitted dose curve at least 0.9, where 1 is the maximum; inactive means score below 0.9.
The compounds below were run on X-box binding protein 1 (XBP1), XBP1 (gene 7494) (assay: LTEA_HepaRG_XBP1: Life Technologies and Expression Analysis (LTEA) Assay for X-box binding protein 1 (XBP1) using HepaRG (AID 2283540)). Details: mRNA level, 48 h; actives raise or lower the signal.
Protocol: LTEA_HepaRG is a cell based, multiplexed-readout assay that uses HepaRG, a human liver cell line, with measurements taken at 48 hours after chemical dosing on a 96-well plate.LTEA_HepaRG_XBP1 is one of 102 assay component(s) measured in the LTEA HepaRG cell culture assay. It is a marker of Diseases associated with XBP1 including Major Affective Disorder 7 and Bipolar Disorder.Data from the assay component LTEA_HepaRG_XBP1 was analyzed into 1 endpoint. This assay endpoint, LTEA_HepaRG_XBP1, was analyzed with bidirectional fitting relative to DMSO as the negative control and baseline of activity. Using a type of inducible reporter, measures of mRNA induction for gain or loss-of-signal activity can be used to understand regulation of transcription factor activity. To generalize the intended target to other relatable targets, this assay endpoint is annotated to the dna binding intended target family, where the subfamily is basic leucine zipper.
A total of 1060 chemcials from the ToxCast library were tested in eight-point concentration-response experiments. Cell culture and cytotoxicity assays were conducted at Thermo Fisher Scientific's Custom Services facility (Madison, WI). A single lot of human HepaRG cells (Thermo Fisher Scientific, Frederick, MD) was used for the cell culture experiments. 96-well format collagen type I coated plates of human HepaRG cells were prepared using established methods. Briefly, cryopreserved HepaRG cells were thawed, plated at a density of approximately 100,000 cells/well in HepaRG Thaw, Plate, and General Purpose media (HPRG770, Thermo Fisher Scientific), and incubated for 48 hours. 0.5% DMSO was selected as vehicle control to balance the requisite need of DMSO in HepaRG cultures to maintain differentiation (for example, baseline metabolism, proportions of hepatocytes vs. cholangiocytes), while enabling further hepatic receptor pathway activation (for example, PXR and CAR) in response to chemical exposure. 48 hours after plating, the culture medium was replaced with HepaRG Serum-Free Incudtion Media. Cells were exposed to each test chemical in duplicate and maintained in CO2 incubators for another 48 hours. Chemical plates were thawed to room temperature and 200x concentrations of treatment groups were prepared. 8-point conentration-reponse curves were made with the highest exposure at 100 uM, followed by half-log dilutions, all in 0.5% DMSO. Each test plate contained variouse controls, induction positive controls (1mM phenobarbital), cytotoxicity positive controls ([…] aflatoxin B1), vehicle controls (0.5% DMSO), and total lysis controls (0.5% DMSO). Cell morphology images were taken using an Essen IncuCyte FLR automated microscope, with six 96-well plates imaged in about 24 minutes. Images were captured and exported and JPEG files. Spent culture media was transfered to black-well plates for the LDH assay, and remaining media was sorted at -80 C for later use. Cells were treated with RLT buffer and frozen until shipped for gene expression analysis. Total RNA was isolated from the cell suspension in 75 uL of Buffer RLT (Qiagen, Germantown, MD 20874) by Quintiles/Expression Analysis (Durham, NC) using a custom isolation procedure. Total RNA from each plate well was transferred to a preamplification plate. Fluidigm's 96.96 Dynamic ArrayTM (Fluidigm, Amsterdam, the Netherlands) technology was used for gene expression analyses by quantitative reverse transcription polymerase chain reaction (qRT-PCR, performed by Quintiles/Expression Analysis, Durham, NC)89. Standard TaqManTM Assays (Applied Biosystems/ThermoFisher Scientific, Foster City, CA) were used to assess the expression of 93 genes selected based on their selectivity and sensitivity to important hepatic receptors known to be modulated by environmental chemicals; importance in human hepatocyte functionality; and hepatotoxicity. […]

| Compound | outcome |
| --- | --- |
| O=C(O)C1(c2ccc3c(c2)OC[C@H](Cc2ccc(-c4ccccc4)cc2)[C@H]3O)CCCC1 | inactive |
| CN(C)C(=S)S | inactive |
| Clc1cccc(Cl)c1 | inactive |
| COc1ccccc1N | inactive |
| O=C(N[C@H]1CN2CCC1CC2)c1ccc2c(c1)OCCO2 | inactive |
| CC(C)(C)c1ccccc1O | inactive |
| CC(C)O.CC(C)O.OCCN(CCO)CCO.OCCN(CCO)CCO.[Ti] | inactive |
| Oc1cc(Cl)c(Cl)cc1Cl | inactive |
| Cc1cc(C)cc(C)c1 | inactive |
| OCCN(CCO)CCO | inactive |
| Clc1cccc(Cl)c1Cl | inactive |
| N#Cc1cccnc1 | inactive |
| Oc1c(Cl)cc(Cl)cc1Cl | inactive |
| CCCCCCCCCCCCc1cccc(S(=O)(=O)O)c1 | inactive |

Source: PubChem BioAssay (EPA / NIEHS)
